Source: PubChem
An excerpt weighted towards active compounds, which were near 2.5% of everything screened.
CHT block: human CHT choline transport inhibition. CHT-expressing cells, membrane potential dye, choline response; hits give low values. AID 488975. B-score at 10 µM. 0.86% of 310,000 active;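 active = B-score over 3 SD under the library average, and starting fluorescence ratio not unusually high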;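 also: choline stimulus applied at its EC90 after an EC20 pre-addition; B-score computed on integrated fluorescence ratio after choline addition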
ANO1 block: inhibitors of mouse TMEM16A calcium-activated chloride channel. normalized B-score (activity score, 25-100; higher = stronger inhibition) at 10 µM. HEK293 TMEM16A/YFP iodide influx fluorescence, ionomycin. 1.2% of 310,000 active. Q8BHY3. AID 588511;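 active = ratio plate-corrected score three or more library SD toward inhibition, starting fluorescence score within five deviations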;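 also: score derived from kinetic fluorescence span divided by baseline fluorescence per well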
Target sequence (Q8BHY3 whole entry, looked up): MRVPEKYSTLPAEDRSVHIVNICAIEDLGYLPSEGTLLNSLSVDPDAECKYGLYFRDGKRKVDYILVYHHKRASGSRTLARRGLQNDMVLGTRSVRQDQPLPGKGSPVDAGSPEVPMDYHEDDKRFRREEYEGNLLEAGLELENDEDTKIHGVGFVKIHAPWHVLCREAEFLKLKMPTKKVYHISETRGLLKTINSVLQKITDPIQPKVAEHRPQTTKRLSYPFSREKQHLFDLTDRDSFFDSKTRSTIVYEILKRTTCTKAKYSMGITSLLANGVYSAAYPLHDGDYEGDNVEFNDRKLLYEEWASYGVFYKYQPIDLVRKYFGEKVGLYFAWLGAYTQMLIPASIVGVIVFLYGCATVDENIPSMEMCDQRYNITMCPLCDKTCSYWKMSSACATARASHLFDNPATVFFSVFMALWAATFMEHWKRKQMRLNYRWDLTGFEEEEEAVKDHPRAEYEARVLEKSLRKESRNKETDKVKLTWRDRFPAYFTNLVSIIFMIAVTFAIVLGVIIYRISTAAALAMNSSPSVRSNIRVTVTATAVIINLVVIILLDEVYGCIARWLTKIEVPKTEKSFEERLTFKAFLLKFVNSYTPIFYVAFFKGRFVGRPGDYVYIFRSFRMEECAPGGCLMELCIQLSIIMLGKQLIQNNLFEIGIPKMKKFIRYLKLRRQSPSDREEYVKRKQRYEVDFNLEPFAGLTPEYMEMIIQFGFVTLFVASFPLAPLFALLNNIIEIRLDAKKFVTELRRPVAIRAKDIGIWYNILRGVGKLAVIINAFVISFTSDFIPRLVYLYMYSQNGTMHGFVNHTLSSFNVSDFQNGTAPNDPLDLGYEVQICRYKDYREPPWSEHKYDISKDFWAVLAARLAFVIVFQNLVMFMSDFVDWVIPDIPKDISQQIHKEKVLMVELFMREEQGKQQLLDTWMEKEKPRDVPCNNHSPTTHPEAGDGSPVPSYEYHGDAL
PKA-R2B act: activates the human PKA-R2B holoenzyme complex | P22694+P31323 | PKA-R2B holoenzyme dissociation, Cy5-IP20 fluorescence polarization; R2B truncated from residue 108, S112A mutant; 0% DMSO only, 100% 113 µM cGMP | activation, % at 11.4 µM | 0.079% of 340,000 active | AID 504700;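 active = activation above a cutoff set at the mean over all compounds plus 3 SD, cut at about 18% in these data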;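 also: higher means more holoenzyme dissociation and a rise in polarization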
CHT PAM: allosterically activates the human high affinity choline transporter | Q9GZV3 | AID 488977 | B-score at 10 µM | 0.49% of 310,000 active | CHT-expressing cells, membrane potential dye, choline EC20; hits give high values; LV-AA mutant CHT in HEK293 cells;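 active = initial fluorescence not abnormally high and integrated response B-score, plate-corrected, over 3 SD above library mean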
PKA-R1A activ: activators of PKA-R1A complex; P00514+P68181; PKA-R1A dissociation, Cy5-IP20 fluorescence polarization; scaled: DMSO 0%, 113 µM cGMP 100%; activation, % at 11.4 µM; 0.083% of 340,000 active; AID 504707;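 active = percent activation above the mean of all tested compounds plus 3 SD, cut at about 19% in these data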;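 also: higher means more PKAc released from R1A so a rise in polarization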
TMEM16A act: activates or potentiates the mouse TMEM16A chloride channel; HEK293 TMEM16A/YFP-H148Q/I152L, iodide quench fluorescence; hits give low values; 0.3% of 340,000 active; B-score at 10 µM;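 active = fluorescence-ratio B-score plate-corrected deviation score at least 3 library SD below zero, with starting fluorescence score within 5 deviations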;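 also: channel opened by trigger with iodide after compound preincubation; score built on the fluorescence ratio of max minus min over baseline; more negative score means more quench and so TMEM16A activation or potentiation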
CHT inh conf: human CHT inhibition, confirmatory screen; CHT-expressing cells, choline membrane potential dye; LV-to-AA substituted CHT, HEK293 cells; CHT activity remaining % of control (hits give low values), % at 10 µM; 70% of 2,400 active; AID 493221; shares compounds with CHT block;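 active = choline transporter activity left, mean of duplicates at 10 µM, below buffer-only control mean minus 3 SD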;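 also: depolarization triggered by choline at its EC90 following an EC20 pre-addition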
HEK293 CHT ctr: activity in parental HEK293 cells lacking CHT; shares compounds with CHT block; membrane potential dye, choline response; active = decrease or increase beyond buffer ±3SD; membrane potential ratio readout (active if shifted either direction beyond buffer ±3SD; no single direction) at 10 µM; 4% of 2,400 active;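 also: parental cells lack the transporter so any hit is non-specific; ratio is peak minus trough fluorescence over baseline after EC90 choline challenge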
Numbers stand for hits; – = inactive; · = no result given.

SMILES | CHT block | ANO1 block | PKA-R2B act | CHT PAM | PKA-R1A activ | TMEM16A act | CHT inh conf | HEK293 CHT ctr
COc1ccc(OC)c(/C=C2\SC(=S)N(NS(=O)(=O)c3ccccc3)C2=O)c1 | -6.3 | – | – | – | – | – | 57% | –
COc1cc(S(=O)(=O)NCCCN2CCOCC2)ccc1-n1cnnn1 | – | – | – | – | – | – | · | ·
COc1cc(OC)c2c(-c3ccccc3)cc(=O)oc2c1C(CCN1CCCC(C)C1)c1ccc(N(C)C)cc1 (centres undefined) | -5.96 | – | – | – | – | – | 53.5% | –
COc1ccc(-c2cc(=O)c3cc(O)ccc3o2)cc1 | -7.3 | – | – | – | – | – | 41% | –
COc1cc2c(cc1OC)-c1cc(N3CCCc4ccccc43)nc(=O)n1CC2 | -6.32 | – | – | – | – | – | 69.7% | –
COc1cc(-c2nc(CN3CCN(c4ncccn4)CC3)c(C)o2)ccc1F | – | – | – | – | – | – | · | ·
O=C(NCC(=O)N1CCN(c2ccccc2O)CC1)c1ccc(Br)o1 | – | – | – | – | – | – | · | ·
COc1ccc([C@H]2C[C@H](n3cc(COC(=O)c4ccccc4)nn3)[C@@H](O)CN2CC2CCCCC2)cc1 | · | · | – | · | – | · | · | ·
CC(C)OC(=O)c1cccc(-c2ccc(C=O)o2)c1 | -5.2 | – | – | – | – | – | 56% | –
Cc1ccc(C(=O)O)cc1NC(=S)NC(=O)c1ccc(COc2ccccc2)cc1 | -6.5 | 25 | – | – | – | – | 48% | –
N#Cc1nc(-c2ccccc2)oc1NCc1ccco1 | – | – | – | – | – | – | · | ·
Cc1ccc[n+](CC(=O)c2ccccc2)c1 | – | – | · | – | · | · | · | ·
O=C(Nc1ccccc1OC(F)F)c1cccc(S(=O)(=O)N2CCCC2)c1 | -5.1 | – | – | – | – | – | 56% | –
Cc1ccc(S(=O)(=O)Nc2cccc(C(=O)NCCCN3CCOCC3)c2)cc1F | – | – | – | – | – | – | · | ·
N#CC1=C(N)NC(SCC(=O)O)=C(C#N)C12CCCC2 | – | – | – | – | – | – | · | ·
COc1nc(=O)n(C2CCCO2)cc1C (centres undefined) | · | · | – | · | – | – | · | ·
Cc1cc(C(=O)CSc2n[nH]c(N)n2)c(C)n1-c1ccc(F)cc1 | -8.17 | – | – | – | – | – | 70.7% | –
CCOC(=O)C1=C(CC)OC(N)=C(C#N)C1c1cc(OC)ccc1OC (centres undefined) | -13.1 | – | – | – | – | – | – | –
O=C(Nc1ccc(S(=O)(=O)NC2=NCCCCC2)cc1)c1cc(F)c(F)cc1Cl | · | · | – | · | – | – | · | ·
CCSc1nnc([C@H](Cc2ccccc2)NC(=O)OC(C)(C)C)o1 | -7 | – | – | – | – | – | – | –
O=C1/C(=C\c2ccco2)SC(=S)N1c1ccccc1 | – | – | – | – | – | – | · | ·
CCOc1nc(-c2ccccc2)ncc1Oc1ccccc1 | -5 | – | · | – | · | – | – | –
CN1CCN(S(=O)(=O)c2cccc(C(=O)NC3CCCc4ccccc43)c2)CC1 (centres undefined) | -5.6 | – | – | – | – | – | 51% | –
CC[C@H](CO)Nc1nc(Nc2cccc(Cl)c2)c2ncn(C(C)C)c2n1 | -9 | – | – | – | – | – | 48% | –
C[C@H]1CN=C2N(CCNC(=O)CCC3CCCCC3)[C@H](Cc3ccc(O)cc3)CN21 | – | – | – | – | – | – | · | ·
SMILES | CHT block | ANO1 block | PKA-R2B act | CHT PAM | PKA-R1A activ | TMEM16A act | CHT inh conf | HEK293 CHT ctr
O=C(Nc1ccc(S(=O)(=O)NC2=NCCCCC2)cc1)c1ccc(Cl)cc1Cl | -12 | – | – | – | – | – | -7.3% | –
CCOc1ccc(/C=C2\SC(=S)N(NS(=O)(=O)c3ccc(C)cc3)C2=O)cc1OC | -6.1 | – | – | – | – | – | 60% | –
COc1ccc(C2CC(=O)Oc3c(C(CCN4CCCCC4)c4ccc(N(C)C)cc4)c(OC)cc(OC)c32)cc1 (centres undefined) | -5.9 | – | – | – | – | – | 47.2% | –
Oc1c(Cl)cc(Cl)cc1C=Nc1ccc2c(c1)OCCO2 | -5.14 | – | – | – | – | – | 62.5% | –
c1ccc(-c2nc(SCc3nc4ccccc4[nH]3)c3oc4ccccc4c3n2)cc1 | · | · | – | · | – | – | · | ·
CN(CC(=O)Nc1cccc(F)c1)C(=O)CN1C(=O)NC2(CCCC2)C1=O | · | · | – | · | – | – | · | ·
COc1ccccc1/C=N\NC(=O)c1ccc(COc2ccc(C)c(C)c2)o1 | – | – | – | – | – | – | · | ·
Brc1cnc(N2CCCCC2)nc1N1CCOCC1 | – | – | – | – | – | – | · | ·
N#C/C(=C(/O)CCl)c1nc(-c2ccccc2)cs1 | -8.41 | – | – | – | – | – | -31.8% | –
c1ccc2c(CSc3ncnc4nc[nH]c34)cccc2c1 | – | – | – | – | – | – | · | ·
CCCN(CC(=O)Nc1ccccc1C)C(=O)c1ccc(S(=O)(=O)N2CCC(C)CC2)cc1 | · | · | – | · | – | – | · | ·
COc1ccc2[nH]cc(CCNC(=O)c3ccccc3Cl)c2c1 | – | – | – | – | – | – | · | ·
O=C(O)Cc1cn(Cc2cccc(Cl)c2)c2ccccc12 | – | – | – | – | – | – | · | ·
CN1CCN(CCNC(=O)c2ccc3nc(-c4ccc(F)cc4)c(-c4ccc(F)cc4)nc3c2)CC1 | -11.6 | – | – | – | – | – | 8.4% | –
S=C(NCc1ccc(Cl)cc1)Nc1ccc(Cl)cc1Cl | – | – | – | – | – | – | · | ·
O=C(Nc1ccccc1C(=O)NCCCN1CCOCC1)c1ccc(F)cc1 | -7.9 | – | – | – | – | – | 38% | –
